Source: PubChem BioAssay AID799 (SRMLSC, 2007)
The whole screen tested about 140,000 compounds, of which about 840 (0.6%) were called active.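 The calls were made as follows: active = viability gain under doxorubicin at or above a set limit, the compound median plus 3 SD (cut at about 4.7% in these data); inactive = the rest.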 For the sample, actives were picked, then their nearest neighbours and some compounds at random.

Assay: H69AR viability gain despite doxorubicin, primary screen, MRP-1 activator project, H69AR cells, CellTiter-Glo (AID 799);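 also: MRP-1 overexpressing cells given doxorubicin 25 µM after compound pretreatment; 18-22 h compound pretreatment then 72 h with doxorubicin before readout; 0% = doxorubicin-only wells and 100% = vehicle-treated cells without doxorubicin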
Conditions: viability rescue, at 10 µM, hits give high values

Row | SMILES | viability increase
1 | O=C1[C@@H]2C(Cc3ccc(O)cc3)NC3(C(=O)Nc4ccc(F)cc43)[C@@H]2C(=O)N1c1ccc(F)cc1 (stereo partly drawn) | 5.18% (active)
2 | Oc1c(C(c2ccco2)N2CCC3(CC2)OCCO3)sc2ncnn12 (stereo not drawn) | 0.05% (inactive)
3 | COc1ccccc1C(=O)Nc1ccc(OCc2nnc3c4ccccc4c(C)nn23)cc1 | 0.29% (inactive)
4 | CCOc1ccc(Nc2nc(Cl)nc(N3CCN(c4ccc(OC)cc4)CC3)n2)cc1 | 1.19% (inactive)
5 | Cc1cc(NS(=O)(=O)c2ccc(NC(=S)NC(=O)c3ccc(F)cc3Cl)cc2)no1 | -2% (inactive)
6 | CCC1CCCCN1C(=S)Nc1ccc(SC(F)F)cc1 (stereo not drawn) | 1.82% (inactive)
7 | CC1(C)CC(=O)C2=C(C1)N=C1SCCC(=O)N1C2c1ccc(C(F)(F)F)cc1 (stereo not drawn) | 9.27% (active)
8 | COCc1c(C(=O)N/N=C/C2CC=CCC2)nnn1-c1nonc1N (stereo not drawn) | -1.34% (inactive)
9 | Cc1scc(C(=O)NNC(=S)NCC(C)C)c1C | 0.83% (inactive)
10 | Cc1cc(C(=O)OCC(=O)Nc2ccc(F)c(F)c2)c(C)o1 | 7.91% (active)
11 | CCc1ccc(NC2Nc3cc(C)nn3S2)cc1 (stereo not drawn) | 1.66% (inactive)
12 | Cc1cccc2cc(CN(C(=O)c3cccs3)c3ccccc3)c(=O)[nH]c12 | -0.07% (inactive)
13 | Cc1cc(C)c(NC(=S)N2CCCC2C(=O)O)c(C)c1 (stereo not drawn) | 0.6% (inactive)
14 | COc1ccc(CC(=O)N2N=C(C)CC2(O)C(F)(F)F)cc1 (stereo not drawn) | -0.45% (inactive)
15 | CCCCOc1ccc(C(=O)N/C(=C/C=C/c2ccccc2)C(=O)N2CCOCC2)cc1 | -4.14% (inactive)
16 | S=C(NCCc1ccccc1)NCc1ccccc1Cl | -1.54% (inactive)
17 | COc1cc(NC(=S)NCCSc2ccc(C)cc2)cc(OC)c1 | -3.24% (inactive)
18 | CC(C)(C)c1ccc(C(=O)CSc2ncn[nH]2)cc1 | 9.85% (active)
19 | CCn1c2ccccc2c2cc(NC(=O)COC(=O)c3ccccc3Br)ccc21 | -1.59% (inactive)
20 | COc1cccc(/C=N/Nc2ncc(C(F)(F)F)cc2Cl)c1O | -4.98% (inactive)
21 | COc1ccc(NC(=O)CCN2CCCC2)c(OC)c1 | 1.66% (inactive)
22 | Cc1ccn(-c2cccc(-n3ccc(C)n3)n2)n1 | 1.12% (inactive)
23 | COc1ccc(Cl)cc1NC(=O)Cn1nc(-c2ccc(C)cc2)n(C)c1=S | -3.24% (inactive)
24 | O=C(COC(=O)Cc1ccc(F)cc1)Nc1cc(S(=O)(=O)N2CCOCC2)ccc1N1CCCC1 | 0.15% (inactive)

Row | SMILES | viability increase
25 | Cc1ccc(OCC(=O)OC(C)CN(C)Cc2ccccc2)cc1 (stereo not drawn) | -1.74% (inactive)
26 | O=C(N/N=C\c1ccc(-c2ccc(Cl)c(Cl)c2)o1)C(=O)N1CCCC1 | 1.06% (inactive)
27 | N=c1n(CCc2ccccc2)c2ccccc2n1Cc1ccccc1F | -4.33% (inactive)
28 | O=c1[nH]cnc2c1c(-c1ccccc1)cn2-c1ccc(F)cc1 | -1.33% (inactive)
29 | COc1cc2c(cc1/C=C1/NC(=O)N(c3ccccc3)C1=O)OCO2 | 0.58% (inactive)
30 | COc1ccc(NS(=O)(=O)c2ccc(NC(=O)C(C)(C(F)(F)F)C(F)(F)F)cc2)nn1 | -0.72% (inactive)
31 | CC(O)c1nc2ccccc2n1Cc1ccc([N+](=O)[O-])cc1 (stereo not drawn) | -1.44% (inactive)
32 | O=C(NCC(F)(F)F)Nc1nnc(C(F)(F)F)s1 | 7.12% (active)
33 | Cc1ccccc1-n1c(C)cc(/C=C2\NC(=O)NC2=O)c1C | -4.81% (inactive)
34 | COc1cccc(/C=N\NC(=O)C2=NNC(=O)C2C)c1O (stereo not drawn) | 8.24% (active)
35 | COC(C(=O)NCc1ccccc1C)c1ccccc1 (stereo not drawn) | -0.37% (inactive)
36 | CCc1nnc(NC(=O)CCC(=O)O)s1 | 0.72% (inactive)
37 | O=c1cc(CN2CCN(S(=O)(=O)/C=C/c3ccccc3)CC2)c2ccc(O)cc2o1 | -2.59% (inactive)
38 | Cc1ccc(NC(=S)NCc2ccccc2Cl)c(C)c1 | -3.43% (inactive)
39 | Cc1c(Cl)cccc1NC(=S)NCc1ccc2c(c1)OCO2 | -4.04% (inactive)
40 | CCCc1ccc(-c2c(C)sc(NC(=O)c3ccnn3C)c2C#N)cc1 | -1.28% (inactive)
41 | CCc1nnc(NS(=O)(=O)c2ccc(NS(=O)(=O)c3ccccc3)cc2)s1 | -0.5% (inactive)
42 | N/C(=N\OC(=O)N1c2ccccc2Sc2ccccc21)c1ccc(Br)cc1 | -2.4% (inactive)
43 | CC(C)(C)NC(=O)C(=O)NCc1ccncc1 | -2.66% (inactive)
44 | COc1ccc([N+](=O)[O-])cc1NC(=O)COC(=O)/C=C/c1ccco1 | 7.08% (active)
45 | O=C(C1CC1)N1CCN=C1SCc1ccc(Cl)cc1 | 4.76% (active)
46 | CC1CCN(C(=O)c2ccc(S(=O)(=O)Cc3cc(F)ccc3F)c([N+](=O)[O-])c2)CC1 | -4.87% (inactive)
47 | C=CCNC(=O)c1ccccc1NC(=O)c1ccc(Cl)c(S(=O)(=O)Nc2cccc(C)c2C)c1 | 5.97% (active)
48 | CC1CCN(C(=O)c2ccc(CSc3ccc(Cl)cc3)cc2)CC1 | -2.43% (inactive)
